Test results as given in the supplement of paper PMC10849652.
About 8,800 targets were measured; listed, in parts, are those with a hit and a random draw of the rest. About 0.5% of all pairs of compound and target were hits.

How the values were obtained:
Test in all cases: log2 fold change, soluble protein after heating vs DMSO (PISA); higher = thermal stabilisation; K562 lysate, 10 uM; active = over 0.2 and 3.5 SD of the protein, either way, in both replicates (recomputed)
[1] = compound: NCC(=O)Nc1ccc(-n2nc(C(F)(F)F)cc2-c2ccc3c(ccc4ccccc43)c2)cc1
How it was run: (§1)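 Soluble protein was defined as the supernatant remaining after 21,000xg for 90 min, following pooling of heated aliquots and adjustment to 0.5% NP-40 at 4°C. Before that, crude K562 extract at 1 mg/mL protein in PBS pH 7.4 with 1 mM MgCl2 was treated with 10 μM compound for 30 min and heated for 3 min across 48°C-58°C. Quantification used TMTpro 16plex LC-MS/MS with channel sums equalised, and values are log-two fold changes in thermal stability relative to solvent controls from duplicates.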

[2] = compound: O=C(CCCCCCC(=O)Nc1ccccc1)NO [vorinostat]
How it was run: as §1

[3] = compound: O=C(O)c1ccc2c(c1)nc(Nc1cccc(Cl)c1)c1ccncc12 [silmitasertib]
How it was run: as §1

[4] = compound: O=C1NC(=O)C(c2cnc3ccccn23)=C1c1cn2c3c(cc(F)cc13)CN(C(=O)N1CCCCC1)CC2
How it was run: as §1

[5] = compound: c1cn2cc(-c3ccc4cn[nH]c4c3)nc(Nc3ccc(N4CCOCC4)cc3)c2n1 [entospletinib]
How it was run: as §1

Measured: log2 fold change

GART (UniProt P22102)
Chain of UniProt P22102 (P22102 whole entry, looked up): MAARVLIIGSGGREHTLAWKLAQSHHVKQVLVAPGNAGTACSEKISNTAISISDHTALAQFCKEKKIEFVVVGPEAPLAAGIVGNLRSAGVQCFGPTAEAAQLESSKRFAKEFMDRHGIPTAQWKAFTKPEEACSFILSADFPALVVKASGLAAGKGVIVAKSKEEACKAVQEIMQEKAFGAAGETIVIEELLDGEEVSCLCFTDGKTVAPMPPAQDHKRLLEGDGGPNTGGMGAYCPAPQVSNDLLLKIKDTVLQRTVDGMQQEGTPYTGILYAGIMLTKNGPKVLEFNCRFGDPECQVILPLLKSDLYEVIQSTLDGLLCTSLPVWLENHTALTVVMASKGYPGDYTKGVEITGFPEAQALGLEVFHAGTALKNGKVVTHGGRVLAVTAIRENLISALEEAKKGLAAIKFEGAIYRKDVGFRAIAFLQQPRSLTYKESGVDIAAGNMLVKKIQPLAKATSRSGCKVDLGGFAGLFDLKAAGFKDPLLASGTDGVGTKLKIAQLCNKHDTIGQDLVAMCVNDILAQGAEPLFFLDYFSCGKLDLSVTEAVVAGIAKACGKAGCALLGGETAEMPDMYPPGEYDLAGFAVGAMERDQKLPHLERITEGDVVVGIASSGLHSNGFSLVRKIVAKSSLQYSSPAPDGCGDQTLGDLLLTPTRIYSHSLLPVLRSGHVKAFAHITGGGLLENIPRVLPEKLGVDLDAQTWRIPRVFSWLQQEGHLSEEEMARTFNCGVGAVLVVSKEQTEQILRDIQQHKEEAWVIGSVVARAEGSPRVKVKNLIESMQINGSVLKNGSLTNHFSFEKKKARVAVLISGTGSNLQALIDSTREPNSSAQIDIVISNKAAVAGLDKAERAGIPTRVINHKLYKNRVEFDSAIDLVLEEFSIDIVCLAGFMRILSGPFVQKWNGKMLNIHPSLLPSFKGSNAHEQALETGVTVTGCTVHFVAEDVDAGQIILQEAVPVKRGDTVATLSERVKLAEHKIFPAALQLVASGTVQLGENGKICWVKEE
active: [2] -0.303
inactive: [1] 0.017 | [3] 0.006 | [4] 0.003 | [5] 0.012

EIF3I (UniProt Q13347)
Chain of UniProt Q13347 (Q13347 whole entry, looked up): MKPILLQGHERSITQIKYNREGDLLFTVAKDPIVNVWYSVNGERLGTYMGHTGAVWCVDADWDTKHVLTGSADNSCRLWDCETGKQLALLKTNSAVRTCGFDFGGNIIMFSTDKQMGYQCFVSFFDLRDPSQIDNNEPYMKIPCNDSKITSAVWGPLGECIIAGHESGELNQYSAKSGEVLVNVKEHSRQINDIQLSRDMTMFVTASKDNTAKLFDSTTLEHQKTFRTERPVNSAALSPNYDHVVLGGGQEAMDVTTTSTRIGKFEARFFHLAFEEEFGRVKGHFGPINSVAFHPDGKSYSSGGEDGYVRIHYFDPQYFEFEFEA
inactive: [1] 0.022 | [3] 0.061 | [4] -0.005 | [5] 0.005
active: [2] -0.316

DUS3L (UniProt Q96G46)
Chain of UniProt Q96G46 (Q96G46 whole entry, looked up): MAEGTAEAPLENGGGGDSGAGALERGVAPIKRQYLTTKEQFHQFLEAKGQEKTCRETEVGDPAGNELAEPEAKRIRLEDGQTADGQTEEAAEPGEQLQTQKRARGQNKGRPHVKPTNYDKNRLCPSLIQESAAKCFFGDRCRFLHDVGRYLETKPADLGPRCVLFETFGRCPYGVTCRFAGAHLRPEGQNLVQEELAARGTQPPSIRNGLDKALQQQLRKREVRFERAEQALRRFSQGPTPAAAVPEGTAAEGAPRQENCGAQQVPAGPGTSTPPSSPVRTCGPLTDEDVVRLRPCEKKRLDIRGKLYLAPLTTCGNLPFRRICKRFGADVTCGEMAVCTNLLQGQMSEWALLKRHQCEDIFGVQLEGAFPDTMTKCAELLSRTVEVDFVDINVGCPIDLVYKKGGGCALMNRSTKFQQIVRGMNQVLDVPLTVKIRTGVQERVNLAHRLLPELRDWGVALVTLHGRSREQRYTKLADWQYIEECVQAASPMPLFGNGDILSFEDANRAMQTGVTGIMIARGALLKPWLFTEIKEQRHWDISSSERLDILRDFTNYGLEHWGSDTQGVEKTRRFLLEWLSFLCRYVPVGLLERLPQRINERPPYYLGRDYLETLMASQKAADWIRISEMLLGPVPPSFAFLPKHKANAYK
inactive: [1] 0.002 | [2] -0.08 | [3] 0.036 | [4] -0.007 | [5] 0.014

FAM98A (UniProt Q8NCA5)
Chain of UniProt Q8NCA5 (Q8NCA5 whole entry, looked up): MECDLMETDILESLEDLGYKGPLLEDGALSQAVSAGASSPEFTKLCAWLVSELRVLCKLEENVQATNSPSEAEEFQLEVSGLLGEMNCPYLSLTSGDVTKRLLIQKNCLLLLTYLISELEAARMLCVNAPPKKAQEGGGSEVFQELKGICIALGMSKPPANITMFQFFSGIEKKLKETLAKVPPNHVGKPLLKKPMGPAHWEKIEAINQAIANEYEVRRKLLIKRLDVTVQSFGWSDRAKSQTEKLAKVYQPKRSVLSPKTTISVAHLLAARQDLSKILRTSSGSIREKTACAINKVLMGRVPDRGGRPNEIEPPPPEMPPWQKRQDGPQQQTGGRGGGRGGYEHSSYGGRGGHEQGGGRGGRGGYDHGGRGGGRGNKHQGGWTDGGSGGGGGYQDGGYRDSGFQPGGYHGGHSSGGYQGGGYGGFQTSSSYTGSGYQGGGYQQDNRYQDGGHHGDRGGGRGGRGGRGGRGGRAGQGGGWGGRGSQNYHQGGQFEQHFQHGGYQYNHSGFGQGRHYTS
inactive: [1] 0.027 | [3] 0.005 | [4] 0.01 | [5] 0.006
active: [2] -0.558

GAMT (UniProt Q14353)
inactive: [1] -0.046 | [3] -0.008 | [4] -0.049 | [5] -0.001
active: [2] -0.423

FAT2 (UniProt Q9NYQ8)
inactive: [1] 0.393 | [2] 0.001 | [3] 0.098 | [4] 0.178 | [5] 0.162

EGLN1 (UniProt Q9GZT9)
Chain of UniProt Q9GZT9 (Q9GZT9 whole entry, looked up): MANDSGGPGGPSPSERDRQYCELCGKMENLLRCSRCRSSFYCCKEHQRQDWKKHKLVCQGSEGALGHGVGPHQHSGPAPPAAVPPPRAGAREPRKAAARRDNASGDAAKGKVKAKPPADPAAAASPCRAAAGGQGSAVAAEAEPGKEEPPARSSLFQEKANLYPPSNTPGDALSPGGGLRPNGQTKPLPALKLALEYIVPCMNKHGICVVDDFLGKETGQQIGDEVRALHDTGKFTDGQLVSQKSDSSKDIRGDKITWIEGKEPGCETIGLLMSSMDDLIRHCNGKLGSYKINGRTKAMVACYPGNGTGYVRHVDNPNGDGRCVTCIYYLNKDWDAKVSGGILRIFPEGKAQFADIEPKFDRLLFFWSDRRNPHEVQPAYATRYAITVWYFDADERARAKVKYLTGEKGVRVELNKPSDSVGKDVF
active: [2] -0.395
inactive: [1] 0.008 | [3] 0.025 | [4] -0.024 | [5] -0.009

EIF1 (UniProt P41567)
Chain of UniProt P41567 (P41567 whole entry, looked up): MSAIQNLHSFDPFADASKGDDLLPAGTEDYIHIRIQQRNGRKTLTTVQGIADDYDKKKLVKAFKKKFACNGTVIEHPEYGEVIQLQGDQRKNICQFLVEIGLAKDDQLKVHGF
inactive: [1] -0.032 | [2] 0.12 | [3] -0.024 | [4] 0.036 | [5] 0.028

FBXO9 (UniProt Q9UK97)
Chain of UniProt Q9UK97 (Q9UK97 whole entry, looked up): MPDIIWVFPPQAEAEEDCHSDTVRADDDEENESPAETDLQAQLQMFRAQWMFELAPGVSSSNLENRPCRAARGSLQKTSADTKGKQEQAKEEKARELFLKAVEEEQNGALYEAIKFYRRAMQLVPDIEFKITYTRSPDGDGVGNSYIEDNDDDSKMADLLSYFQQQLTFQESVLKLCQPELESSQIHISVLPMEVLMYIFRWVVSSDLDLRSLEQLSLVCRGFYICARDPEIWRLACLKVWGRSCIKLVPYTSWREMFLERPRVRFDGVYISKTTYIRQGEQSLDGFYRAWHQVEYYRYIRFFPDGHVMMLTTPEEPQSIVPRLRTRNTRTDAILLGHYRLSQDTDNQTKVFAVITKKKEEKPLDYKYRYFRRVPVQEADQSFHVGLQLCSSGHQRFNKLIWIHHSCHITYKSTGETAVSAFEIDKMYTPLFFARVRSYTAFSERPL
inactive: [1] -0.154 | [2] -0.135 | [3] 0.009 | [4] -0.046 | [5] -0.188
